The record followed here is PubChem BioAssay (NCI).

About 83,000 compounds went through this panel and 20% of them were active in at least one assay; those are over-represented in the sample as a whole.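 96-well plates, one dose, 48 hours. Percent growth reported; active if below 10.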 The source made the active and inactive calls.

In this experiment the test system is OVCAR-4 ovarian. Briefly: NCI-60 one-dose screen, 48 h (100 = growth as untreated, 0 = no growth, -100 = all killed). The settings on record: 10 µM unless noted. On the procedure: Growth inhibition of the OVCAR-4 human tumor cell line is measured as a screen for anti-cancer activity. Cells are grown in 96 well plates and exposed to the test compound for 48 hours. Compounds are tested at a single concentration, which is 10^-5 M for most compounds. The reported endpoint is percent growth (GI% or GIPRCNT), where numbers from 0 - 100% represent growth inhibition, and numbers from -100% - 0 represent cell death. For example, a value of 40 represents 60% growth inhibition. A value of 0 means no net growth occurred over the course of the experiment. A value of -40 indicates 40% of cells at the beginning of the experiment died by the end of the experiment. A value of -100 means all cells are dead at the end of the experiment.
NCI-60 Human Tumor Cell Lines Screen was performed using the standard one-dose NCI protocol, which is described in more detail at https://dtp.cancer.gov/discovery_development/nci-60/default.htm.
Compounds with GIPRCNT values below 10 were considered active. Activity score was based on GIPRCNT using the following formula: […]
Score is 0 for GIPRCNT values of 100 or above, 50 for GIPRCNT values of 0, and 100 for GIPRCNT values of -100.
Turning to `COc1ccc(NC(=O)c2ccccc2-c2ccccc2)c(C(N)=O)c1`, the growth was 49.5% (inactive).

In the case of `Cc1ccccc1NC(=O)NC(CC(N)=O)c1ccc2c(c1)nc(-c1cccc(Oc3ccc(C(C)(C)C)cc3)c1)n2CCCN1CCCCC1C` (stereo not given), the growth was 66.5% (inactive). Consider `Cc1ccc(N/N=C(/C(=O)c2ccc(Cl)cc2)c2nc(C)cc(=O)[nH]2)cc1`, for which the growth is 116% (inactive). For `COc1ccc2nc(N/N=C(\C)c3ccccn3)cc(C)c2c1`, the growth was 14.8% (inactive). `O=C(Nc1ccccc1OC(=O)c1ccccc1)c1ccccc1`: the growth is 63.5% (inactive). Take `OC(c1cc(-c2cccc(Cl)c2)nc2ccccc12)C1CCCCN1` (stereo not given): the growth is -7.1% (active). The figure for `O=C1NCCc2c1noc2-c1ccccc1` is 114% (inactive); for `Clc1ccc2c(c1)C(Br)c1cc(Cl)cc(Cl)c1-2` (stereo not given) it is 88.5% (inactive); for `CCN(CC)c1ccc(N=C2C=CC(=O)C=C2NC(C)=O)cc1` it is 104% (inactive). Turning to `CCN(CC)CCNCC(=O)Oc1ccc(/C=C/C(=O)CC(=O)/C=C/c2ccc(OC(=O)CNCCN(CC)CC)c(OC)c2)cc1OC`, the growth was 44.3% (inactive).

For `C/C(=C\CCc1ccoc1)CC/C=C(\C)CCCC1COC(=O)C1` (stereo not given), the growth is 87.6% (inactive). The figure for `O=C(Nc1ccc(Cl)cc1)Nc1ccccc1CNc1nc(Nc2ccc(OCCN3CCCC3)cc2)ncc1Cl` is -47.4% (active); for `Cc1ccc(NC(=O)c2sc3nc4c(cc3c2N)C(=O)CCC4)cc1` it is 106% (inactive).

Consider `OCCN1CCN(CCCN2c3ccccc3Sc3ccc(C(F)(F)F)cc32)CC1`, for which the growth was 62.5% (inactive). For `COc1ccc(/C=C2\CCc3ccccc3C2=O)cc1`, the growth is 89.6% (inactive). In the case of `COc1ccc(-c2cnc(SCC(=O)Nc3ccc(-c4nc5ccccc5s4)cc3)n2-c2ccc(OC)cc2)cc1` it was 111% (inactive); in that of `O=C(COc1cccc(/C=C2\Oc3ccc4ccccc4c3C2=O)c1)c1ccc(Cl)cc1`, 85.3% (inactive); in that of `CO[C@H]1/C=C/O[C@@]2(C)Oc3c(C)c(O)c4c(O)c(c(/C=N/N5C(C)CN(Cc6ccc(C#N)cc6)CC5C)c(O)c4c3C2=O)NC(=O)/C(C)=C\C=C\[C@H](C)[C@H](O)[C@@H](C)[C@@H](O)[C@@H](C)[C@H](OC(C)=O)[C@@H]1C` (stereo not given in full), 39.7% (inactive). Regarding `CCSc1nc(-c2cccs2)n2nc(-c3ccco3)cc2n1`, the growth is 68.9% (inactive).

As to `COc1ccc(N2CCN(CC(=O)N3CCN(c4nnc(-c5ccccc5)c(-c5ccccc5)n4)CC3)CC2)cc1`, the growth is 49.8% (inactive).

Consider `COc1ccc(-c2nc3sc4c(c3c(=O)[nH]2)CCCCCC4)cc1`, for which the growth is 50.4% (inactive).

In the case of `CCOC(=O)c1sc(NC(=O)COc2cccc(/C=C3\CCc4cc(OC)ccc4C3=O)c2)nc1C`, the growth was 73.2% (inactive).

Regarding `Nc1ccccc1-c1ccn[nH]1`, the growth was 94.7% (inactive).

Consider `Cc1cc(C(=O)Nc2ccc3cc(CN4CCOCC4)ccc3n2)c(C)n1-c1ccccc1`, for which the growth was 6.66% (active).

For the compound `O=C(NCCCl)NCCN1c2nc3ccccc3cc2Sc2cc3ccccc3nc21`, the growth was 49.5% (inactive). As to `CCCCCc1c(C)[nH]c(/C=C2\N=C(c3ccc[nH]3)C=C2Oc2ccccc2)c1C`, the growth is -74.7% [100 µM] (active). For `O=c1[nH]cc(Nc2cc(Cl)c3nonc3c2[N+](=O)[O-])c(=O)[nH]1`, the growth was 121% (inactive).

With `CCCc1n(Cc2ccc3ccccc3c2)cc[n+]1Cc1ccc2ccccc2c1`, the growth is 9.35% (active). In the case of `CC(=O)N1N=C(c2ccc(C(F)(F)F)cc2)CC1c1ccc2c(c1)OCO2` (stereo not given) it was 77.8% (inactive); in that of `CC1C(=O)NC2=Nc3ccccc3C(=O)NN21` (stereo not given), 107% (inactive). In the case of `COc1ccc(C(=O)/C=C/c2cccc(Nc3ccnc4cc(Cl)ccc34)c2)cc1` it was -46% (active); in that of `CC(=O)c1nn(-c2ccccc2)c(=Nc2ccccc2)cc1C`, 96.9% (inactive); in that of `COC(=O)[C@H](Cc1cnc[nH]1)NC(=O)[C@@H](NC(=O)Nc1cc(C(F)(F)F)cc(C(F)(F)F)c1)C(C)C`, -85.1% [100 µM] (active). In the case of `CC(C)Sc1nc(-c2ccc(Br)cc2)c(C#N)c(N2CCCCC2)n1` it was 95.1% (inactive).

Regarding `O=C1CSC(c2ccccc2O)N1c1nnc(Cn2ccnc2)o1` (stereo not given), the growth is 64.4% (inactive).

In the case of `CC1(C)CC2(C)CC(=O)C1C(C(=O)O)C2C(=O)O` (stereo not given), the growth is 109% (inactive). As to `CC1C(C)N(C(=O)CCl)c2ccccc2N1C(=O)CCl` (stereo not given), the growth was -27.2% (active).

As for `Nc1nc(Nc2ccccc2SSc2ccccc2Nc2nc(N)nc(-c3ccc(I)cc3)n2)nc(-c2ccc(I)cc2)n1`, the growth is 107% (inactive). In the case of `COc1ccc(-c2cc(-c3cccnc3)nc3sc(C(=O)Nc4ccccc4)c(N)c23)cc1OC` it was 80.1% (inactive). In the case of `COc1cc(OC)c2c(c1Cl)O[C@]1(C2=O)C(OCc2ccccc2)=CC(=O)C[C@H]1C` it was 39.2% (inactive).
